Inconclusive results are not listed. Active and inactive are the calls of the source. Unless noted, calls come from the whole dose curve.
How the values were obtained:
[1] = qHTS assay to identify small molecule agonists of the vitamin D receptor (VDR) signaling pathway - cell viability counter screen (AID 743224; active = well fitted curve in the direction sought with a large enough effect in the repeat runs; an effect the other way counts as inactive or inconclusive; note: nearly all actives have a fitted effect of over 50% in size; note: potency is the fitted concentration of half-maximal effect)
How it was run: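 Cells: VDR-bla, 2,000/well, settled 4 h. Treatment: compounds in DMSO, 16 h, 37C/5% CO2. Readout: CellTiter-Glo luminescence after 30 min RT.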

[2] = qHTS assay to identify small molecule antagonists of the vitamin D receptor (VDR) signaling pathway - cell viability counter screen (AID 743225; active = well fitted curve in the direction sought with a large enough effect in the repeat runs; an effect the other way counts as inactive or inconclusive; note: nearly all actives have a fitted effect of over 50% in size)
How it was run: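 HEK293T VDR-bla; cpd + 1a,25-(OH)2D3 3 nM final, 16 h 37C/5% CO2; B/G FRET substrate 2 h RT; then CellTiter-Glo 30 min RT, luminescence.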

[3] = qHTS assay to identify small molecule agonists of the NFkB signaling pathway - cell viability counter screen (AID 1159515); note: series mostly up to about 61 µM; nearly all actives have a fitted effect of over 55% in size
How it was run: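 Cells are seeded (2,000 NFkB-bla ME-180 per well), rested overnight, and dosed with DMSO-dissolved compounds for 5 hr at 37 C. Viability is then read by CellTiter-Glo luminescence after 30 min at room temperature.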

[4] = qHTS assay to identify small molecule agonists of the endoplasmic reticulum stress response signaling pathway (AID 1159516; active = well fitted activation curve with a large enough effect in the signal ratio in the repeat runs, not every such curve was filed as active; the % refers to the signal ratio)
How it was run: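 Cells are seeded at 1,500 per well and incubated overnight. Compounds in DMSO are added for 5 hr at 37 C, then beta-lactamase FRET substrate for 2 hr at room temperature, and fluorescence at 460 and 530 nm is measured.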

[5] = qHTS assay to identify small molecule agonists of the endoplasmic reticulum stress response signaling pathway - cell viability counter screen (AID 1159517);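 note: HeLa cells carrying an ER stress response element beta-lactamase reporter; series mostly up to about 61 µM; nearly all actives have a fitted effect of over 50% in size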
How it was run: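 ESRE-bla HeLa cells (1,500/well) were plated overnight at 37 C and exposed to compounds for 5 hr. After the 2 hr beta-lactamase substrate read, CellTiter-Glo went into the same wells, and luminescence was read after 30 min at room temperature.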

[6] = qHTS assay to identify small molecule antagonists of the retinoid-related orphan receptor gamma (ROR-gamma) signaling pathway - cell viability counter screen (AID 1159520; active = well fitted curve in the direction sought with a large enough effect in the repeat runs; an effect the other way counts as inactive or inconclusive; note: nearly all actives have a fitted effect of over 50% in size)
How it was run: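 Cytotoxicity was read from cellular ATP (CellTiter-Glo luminescence) after 16 hr at 37 C with 1 uM doxycycline induction. The inducer was added 2 hr after compound transfer to Tet-on ROR gamma CHO cells.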

[7] = target: Nuclear receptor ROR-gamma (Homo sapiens) (UniProt P51449); assay: qHTS assay to identify small molecule antagonists of the retinoid-related orphan receptor gamma (ROR-gamma) signaling pathway (AID 1159521; active = well fitted curve in the direction sought with a large enough effect in the repeat runs; an effect the other way counts as inactive or inconclusive)
How it was run: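 Cells were plated, rested 4 h at 37 C, exposed to compounds for 2 h, then given 1 uM final doxycycline hyclate to induce RORγ expression. After 16 h, ONE-Glo luminescence from the ROR response element reporter was measured.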

[8] = qHTS assay to identify small molecule agonists of the AP-1 signaling pathway - cell viability counter screen (AID 1159525); note: nearly all actives have a fitted effect of over 55% in size
How it was run: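 Intracellular ATP by Cell Titer Glo luminescence (30 min, RT) in the same ME-180 AP-1-bla wells after the 5 h compound exposure at 37 °C. Normalised to tetra n-octyl ammonium bromide and DMSO controls.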

[9] = qHTS assay to identify small molecule agonists of the AP-1 signaling pathway (AID 1159526)
[10] = target: Retinoic acid receptor RXR-alpha (Homo sapiens) (UniProt P19793); assay: qHTS assay to identify small molecule agonists of the RXR signaling pathway (AID 1159527); note: nearly all actives have a fitted effect of over 35% in size; note: potency is the fitted concentration of half-maximal effect
Sequence of Retinoic acid receptor RXR-alpha (Homo sapiens) (P19793 whole entry, looked up): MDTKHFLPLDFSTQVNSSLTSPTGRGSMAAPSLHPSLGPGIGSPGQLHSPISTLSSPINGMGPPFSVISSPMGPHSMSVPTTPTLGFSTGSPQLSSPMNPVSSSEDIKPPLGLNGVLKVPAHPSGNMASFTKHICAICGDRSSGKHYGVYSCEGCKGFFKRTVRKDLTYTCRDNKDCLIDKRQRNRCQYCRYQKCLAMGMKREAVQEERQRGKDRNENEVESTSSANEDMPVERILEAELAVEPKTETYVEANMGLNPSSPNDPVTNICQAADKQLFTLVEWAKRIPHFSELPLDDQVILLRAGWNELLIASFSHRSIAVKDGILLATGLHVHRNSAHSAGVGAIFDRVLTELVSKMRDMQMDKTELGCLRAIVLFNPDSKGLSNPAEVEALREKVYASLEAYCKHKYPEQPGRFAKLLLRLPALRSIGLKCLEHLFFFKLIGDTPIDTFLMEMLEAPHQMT
How it was run: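 Cells plated at 2,000/well, rested 5 hr at 37 C, pin-dosed with DMSO compound solutions, incubated 16 hr, then loaded with B/G FRET substrate for 2 hr at RT before dual-emission fluorescence reading.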

Measured: Potency

CN(C)P(=O)(N(C)C)N(C)C
inactive: [1] | [2] | [3] | [4] | [5] | [6] | [7] | [8] | [9] | [10]

O=NN(c1ccccc1)c1ccccc1
inactive: [1] | [2] | [3] | [4] | [5] | [6] | [7] | [8] | [9] | [10]

CC(C)(O)C#N
inactive: [1] | [2] | [3] | [4] | [5] | [6] | [7] | [8] | [9] | [10]

C[N+](C)(C)CC(=O)O
inactive: [1] | [2] | [3] | [4] | [5] | [6] | [7] | [8] | [9] | [10]

ClC(Cl)=C(Cl)C(Cl)=C(Cl)Cl
inactive: [1] | [2] | [3] | [4] | [5] | [6] | [7] | [8] | [9] | [10]

CCC1(c2ccc(N)cc2)CCC(=O)NC1=O (stereo unspecified)
inactive: [1] | [2] | [3] | [4] | [5] | [6] | [7] | [8] | [9] | [10]

CCCCOC(=O)COC(=O)c1ccccc1C(=O)OCCCC
inactive: [1] | [2] | [3] | [4] | [5] | [6] | [7] | [8] | [9] | [10]

ClCc1ccccn1
inactive: [1] | [2] | [3] | [4] | [5] | [6] | [7] | [8] | [9] | [10]

O=[N+]([O-])/N=C1\NCCN1Cc1ccc(Cl)nc1
inactive: [1] | [2] | [3] | [4] | [5] | [6] | [7] | [8] | [9] | [10]

CCN(CC)C(=O)C(C)Oc1cccc2ccccc12 (stereo unspecified)
inactive: [1] | [2] | [3] | [4] | [5] | [6] | [7] | [8] | [9]

COC(=O)Nc1nc2ccccc2[nH]1
inactive: [1] | [2] | [3] | [4] | [5] | [6] | [7] | [8] | [9] | [10]

CN(C)c1nc(=O)n(C2CCCCC2)c(=O)n1C
inactive: [1] | [2] | [3] | [4] | [5] | [6] | [7] | [8] | [9] | [10]

COP(=O)(NC(C)=O)SC (stereo unspecified)
inactive: [1] | [2] | [3] | [4] | [5] | [6] | [7] | [8] | [9] | [10]

CCOS(=O)(=O)OCC
inactive: [1] | [2] | [3] | [4] | [5] | [6] | [7] | [8] | [9] | [10]

CCOP(=O)(OCC)OCC
active: [10] 5.49 µM
inactive: [1] | [2] | [3] | [4] | [5] | [6] | [7] | [8] | [9]

O=C(O)c1nn(Cc2ccc(Cl)cc2Cl)c2ccccc12
inactive: [1] | [2] | [3] | [4] | [5] | [6] | [7] | [8] | [9]

[CH3][Sn]([Cl])([Cl])[Cl]
inactive: [1] | [2] | [3] | [4] | [5] | [6] | [7] | [8] | [9] | [10]

CS(=O)(=O)NC(=O)c1cc(Oc2ccc(C(F)(F)F)cc2Cl)ccc1[N+](=O)[O-]
inactive: [1] | [2] | [3] | [4] | [5] | [6] | [7] | [8] | [9] | [10]

N#CCCCCC#N
inactive: [1] | [2] | [3] | [4] | [5] | [6] | [7] | [8] | [9] | [10]

CC[n+]1c(-c2ccccc2)c2cc(N)ccc2c2ccc(N)cc21
active: [1] 21.8 µM
inactive: [2] | [3] | [4] | [5] | [6] | [7] | [8] | [9]

S=c1[nH]c2ccccc2[nH]1
inactive: [1] | [2] | [3] | [4] | [5] | [6] | [7] | [8] | [9] | [10]

CSc1nc(NC(C)C)nc(NC(C)C)n1
inactive: [1] | [2] | [3] | [4] | [5] | [6] | [7] | [8] | [9] | [10]

CCOC(=O)c1ccccc1N
inactive: [1] | [2] | [3] | [4] | [5] | [6] | [7] | [8] | [9]
